Columns and labels:
Assay in all cases: PBM binding z-score (relative to random genomic background probes); higher = stronger binding; sequences stand for … in GC…GCGATTGACAGCGTAGAATGAAGG
[1] = tested on: RARb homodimer (NR concentration 270 nM)
In short: (§1)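 Each nuclear receptor dimer, without ligand, was incubated for 1 h on custom Agilent 4×180K protein-binding microarrays. Binding was detected with antibodies against each partner (one per run), and scanned fluorescence was regression-normalized. The binding z-scores are referenced to random human genomic background probes.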

[2] = tested on: RARg:RXRa (NR concentration 270 nM, RXRa partner concentration 90 nM)
In short: as §1

[3] = tested on: RARg homodimer (NR concentration 270 nM)
In short: as §1

[4] = tested on: RXRa DBDmut IVT, anti-RXR (DBD mutation: RXRa K156A/R161A, NR concentration 90 nM)
In short: as §1

[5] = tested on: RXRa homodimer (NR concentration 180 nM)
In short: as §1

[6] = tested on: THRa:RXRa (NR concentration 90 nM, RXRa partner concentration 90 nM)
In short: as §1

[7] = tested on: THRa homodimer (NR concentration 90 nM)
In short: as §1

[8] = tested on: VDR homodimer (NR concentration 270 nM)
In short: as §1

CCTAGCAAGCCAATCTGGGTCACTCAAGGCTTGA was tested, and the PBM binding z-score [1] was 1.9, the PBM binding z-score [2] was 0.58 and the PBM binding z-score [3] was 0.537. It also gave a PBM binding z-score [4] of -0.0119, a PBM binding z-score [5] of 0.781 and a PBM binding z-score [6] of 2.99. For the same sequence, the PBM binding z-score [7] was 0.441 and the PBM binding z-score [8] was 0.0159.
Work on TAGCCTAGGTCATACGGGCCAGTATAGTGTCGGC yielded a PBM binding z-score [1] of 2.87, a PBM binding z-score [2] of 3.74 and a PBM binding z-score [3] of 4.43. It also gave a PBM binding z-score [4] of 0.941, a PBM binding z-score [5] of 3.22 and a PBM binding z-score [6] of 2.92. The PBM binding z-score [7] was 0.814 and the PBM binding z-score [8] was 0.783.
Work on CGAACTAGGTCATTGACAGGACGGTGAATAGTAA yielded a PBM binding z-score [1] of 2.33, a PBM binding z-score [2] of 4.09 and a PBM binding z-score [3] of 4.33. The PBM binding z-score [4] was 2.13, the PBM binding z-score [5] was 2.59 and the PBM binding z-score [6] was 2.58. For the same sequence, the PBM binding z-score [7] was 0.313 and the PBM binding z-score [8] was 0.872.
CGTCAAAGTTCAACAAAGGTAACGTAAAGCACGC was tested, and the PBM binding z-score [1] was 4.37, the PBM binding z-score [2] was 5.63 and the PBM binding z-score [3] was 6.4. The PBM binding z-score [4] was 4.53, the PBM binding z-score [5] was 4.82 and the PBM binding z-score [6] was 4.66. For the same sequence, the PBM binding z-score [7] was 0.367 and the PBM binding z-score [8] was 3.16.
For TATTGTAGATCAGCAGGTTAAGAAAGCTGGCCAA, the PBM binding z-score [1] was -0.28, the PBM binding z-score [2] was -0.0508 and the PBM binding z-score [3] was 0.00581. It also gave a PBM binding z-score [4] of -1.23, a PBM binding z-score [5] of 0.171 and a PBM binding z-score [6] of 0.0661. For the same sequence, the PBM binding z-score [7] was -0.952 and the PBM binding z-score [8] was -0.39.
Work on TCTTGTAGATCAAGCAGGTTAAGCAAGCCTGAGT yielded a PBM binding z-score [1] of 0.0597, a PBM binding z-score [2] of -0.0759 and a PBM binding z-score [3] of -0.399. For the same sequence, the PBM binding z-score [4] was 0.344, the PBM binding z-score [5] was 0.228 and the PBM binding z-score [6] was 0.275. For the same sequence, the PBM binding z-score [7] was -0.299 and the PBM binding z-score [8] was -0.175.
Sequence AGTCAAAGTTCCCTAGGTAACGTAAGATTCAGCT has a PBM binding z-score [1] of 0.045, a PBM binding z-score [2] of 0.0675 and a PBM binding z-score [3] of 0.31. It also gave a PBM binding z-score [4] of 0.164, a PBM binding z-score [5] of -0.00363 and a PBM binding z-score [6] of 0.427. The PBM binding z-score [7] was -0.151 and the PBM binding z-score [8] was -0.324.

Reference: the supplement of paper PMC6555819
